Giardia FBPA inh – qHTS Assay for Inhibitors of Fructose-1,6-bisphosphate Aldolase from Giardia Lamblia; 0.71% of 290,000 active; purified Giardia FBPA; Potency, µM (top dose mostly 59.6 µM), inactives show top-dose activity, negative = inhibition, most hits filed as inhibitors; A8B2U2; also: potency is read from the fitted curve at half-maximal effect; nearly all actives have a fitted effect of over 55% in size
Target sequence (A8B2U2 whole entry, looked up): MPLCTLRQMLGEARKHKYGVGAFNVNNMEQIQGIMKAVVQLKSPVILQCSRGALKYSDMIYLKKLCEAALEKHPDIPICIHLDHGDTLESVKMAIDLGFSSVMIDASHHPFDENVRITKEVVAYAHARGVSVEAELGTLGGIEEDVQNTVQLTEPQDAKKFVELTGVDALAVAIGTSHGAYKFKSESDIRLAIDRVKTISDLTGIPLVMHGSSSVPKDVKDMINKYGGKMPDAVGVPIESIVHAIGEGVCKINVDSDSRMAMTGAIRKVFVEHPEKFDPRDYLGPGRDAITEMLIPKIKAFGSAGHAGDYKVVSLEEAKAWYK
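Giardia FBPA (40 nM reagent) was preincubated 10 min at RT with compound (up to 57.5 uM final), then substrate plus GAPDH/TPI/NAD/arsenate coupling system with diaphorase/resazurin was added; resorufin fluorescence (525/598 nm) was read after 20 min.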
FMDV antiviral – High Throughput Screening for Foot and Mouth Disease Virus Antivirals | FMDV antiviral cell-based qHTS | Potency, µM (highest dose often 57.9 µM), without a hit: top-dose activity change, negative = inhibition, actives largely listed as inhibitors | 1.2% of 410,000 active; calls by dose curve; tested in HEK293T cells; also: read-out not given here; potency is read from the fitted curve at half-maximal effect; nearly all actives have a fitted effect of over 45% in size
HCV inh – qHTS Assay for Inhibitors of Hepatitis C Virus (HCV) | Huh7.5.1 HCVcc-Cre infection, luciferase reporter, 44 h | Potency, µM (series often up to 41.8 µM), for the others: at the highest dose activity change, negative = inhibition, actives largely listed as inhibitors | 3.4% of 340,000 active | AID 651820, 2012; also: potency is read from the fitted curve at half-maximal effect
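After 44 h co-culture of compound, cells and HCVcc-Cre (~0.5 moi), substrate is added for 15 min at room temperature and luciferase measured over 15 sec. Cells were seeded at 1,000/well and pre-cultured 4 h.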
HCMV inh – qHTS Assay for inhibitors of the human cytomegalovirus (HCMV) | activity change, negative = inhibition, % at 57.5 µM | 4.5% of 410,000 active | HFF cells, HCMV-luciferase reporter, 72 h; active compounds read low; in the data active = activity change below about -60%; inconclusive = no clear call, values can overlap the other calls; inactive = above about -39%
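Compounds were evaluated in HFFs infected with an HCMV luciferase reporter virus (MOI 1 PFU/cell). Luciferase in lysates collected 72 h post infection served as the replication measure.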
MARV entry inh – qHTS for inhibitors of binding or entry into cells for Marburg Virus | AID 540276, 2011 | Potency, µM (titrated, usually from 37.8 µM), inactives show at the highest dose activity change, negative = inhibition, hits mostly inhibitors | 1.8% of 300,000 active | Marburg virus pseudotyped entry inhibition, cell reporter; calls by dose curve; tested in HEK293 cells; also: potency is read from the fitted curve at half-maximal effect
Lassa entry inh – qHTS for Inhibitors of binding or entry into cells for Lassa Virus; Potency, µM (titrated, usually from 37.9 µM), inactives show at the top dose activity change, negative = inhibition, most hits filed as inhibitors; AID 540256, 2011; 1.2% of 300,000 active; Lassa virus pseudotype entry inhibition, cell reporter; calls by dose curve; tested in HEK293 cells; also: potency is read from the fitted curve at half-maximal effect; nearly all actives have a fitted effect of over 50% in size
The depositor's hits bear a star; ? = inconclusive; nt = no result shown; [ ] = dose if it differs, or a comment. A selection: hits, their analogues and other compounds. The true share with any hit is near 8.3%. Unless noted, calls follow the shape of the dose curve; as a rule, active = well fitted curve in the direction sought with a large enough effect; inconclusive = small, poorly fitted or top-dose-only effect, or another doubt; inactive = no such curve, though single readings can be large; an effect the other way counts as inactive or inconclusive. % is scaled to controls: 0 for no effect and ±100 for the full control effect.

SMILES	Giardia FBPA inh	FMDV antiviral	HCV inh	HCMV inh	MARV entry inh	Lassa entry inh
CC(C)[C@@H]1Cc2c(C#N)c(N)n(C)c(=S)c2CO1	nt	nt	nt	nt	3%	nt
CCCc1ccc(S(=O)(=O)N2CCN(C(C)C(=O)NC3CCCC3)CC2)cc1 (centres undefined)	nt	-12%	?	-24	-1%	?
CSC1(SC2=NCCN2)SC2(NCCN2)S1	nt	-10%	?	?	10µM*	10%
COc1ccccc1NC(=S)N(CCCN1CCOCC1)Cc1cn(C)c2ccccc12	0%	-1%	?	-94*	?	-10%
CN1CCN(c2ncnc3c2cnn3C)CC1	2%	-2%	15%	21	nt	nt
C[N+]1(C)CC(O)[C@H](C(=O)[O-])C1 (some centres undefined)	-21%	-4%	nt	nt	nt	nt
COc1cc(/C=C2\SC(=S)N(CCC(=O)N3CCCCC3)C2=O)cc(OC)c1OC	5%	28µM*	?	?	?	?
COCCNC(=O)c1ccc(N2CCCCC2)c(NS(=O)(=O)c2ccc(C)cc2)c1	?	56%	22%	16	3%	-3%
COc1ccc(NC(=O)COC(=O)c2cc(OC)c(OC)cc2NC(=O)c2ccco2)cc1OC	-4%	-8%	-23%	-66*	-5%	-15%
COc1ccccc1/C=C/c1ccc2cccc(O)c2n1	-16%	-25%	?	11	?	-26%[46.1 µM]
Cc1ccc(NC(=O)c2ccc(CN3CCc4ccccc4C3)cc2)cc1	-18%	8%	?	-79*	?	?
CCCN(CCC)C(=O)c1ccc2c(=O)n(Cc3ccco3)c(=S)[nH]c2c1	-25%	-22%	-13%	-90*	6%	-22%
CCOc1ccc(CCn2c(-c3ccco3)nc3ccccc3c2=O)cc1OCC	-3%	?	7.1µM*	-76*	2.3µM*	6.5µM*
O=C(Nc1cc(Cl)cc(Cl)c1)c1ccc(F)c(S(=O)(=O)NC2CCCCC2)c1	nt	12%	nt	-21	nt	-3%[46.1 µM]
CC(C)=CCC/C(C)=C/Cc1c(O)ccc(C(=O)/C=C/c2ccc(O)cc2)c1O	0%	?	25µM*	-24	-5%	?
O=C(c1cc(C2CC2)nn1-c1ccccc1)N1CCN(Cc2ccc(Cl)cc2)CC1	nt	?	7.1µM*	-31	nt	nt
O=C(Nc1cc(F)ccc1F)N1CCN(c2ccnc3cc(Cl)ccc23)CC1	0%	32µM*	11µM*	-83*	nt	nt
CNC1=C(Br)C(=O)c2ccncc2C1=O	3%	nt	nt	nt	nt	nt
Cc1c(Cl)cccc1NC(=O)Cn1nc(C(F)(F)F)c2c1CCC2	nt	-10%	nt	11	-10%[46.1 µM]	11%[46.1 µM]
N#CCCn1cnc2c1NC=NC2Cl (centres undefined)	0%	nt	nt	nt	?	?
COc1ccc(-c2nnc(SCC(=O)NC3CCCC3)nc2-c2ccc(OC)c(OC)c2)cc1OC	nt	-3%	nt	10	nt	?
Cc1ccc(-c2nc(CSCC(=O)NCCCN3CCOCC3)c(C)o2)cc1	2%	-6%	16%	16	-3%	?
COc1cc(=O)n2c(c1C(=O)N(C)Cc1ccsc1)CCN(Cc1cnn(C)c1C)CC2	nt	7%	nt	nt	nt	nt
Cn1nnnc1Sc1ncnc2scc(-c3ccc(-c4ccccc4)cc3)c12	nt	?	nt	-97*	nt	nt
COc1ccc(CCNC(=O)CCc2c(C)c3cc4c(C)c(C)oc4cc3oc2=O)cc1OC	nt	-21%	nt	-37	-2%[46.1 µM]	26%[46.1 µM]
SMILES	Giardia FBPA inh	FMDV antiviral	HCV inh	HCMV inh	MARV entry inh	Lassa entry inh
Cc1nc2ccc(NC(=O)c3ccccc3)cc2c(=O)n1Cc1ccc(F)cc1	nt	28µM*	nt	-73*	nt	nt
Cc1cc(C)cc(NC(=O)c2cc(S(=O)(=O)N3CCCCC3)c[nH]2)c1	nt	14%	nt	-20	nt	?
CCN(Cc1nc2ccccc2c(=O)[nH]1)C(=O)c1cccc(OCc2c(C)noc2C)c1	nt	?	?	-100*	?	?
C=CCn1c(SCC(=O)c2cccs2)nc2sc(CC)cc2c1=O	7%	20µM*	3.2µM*	?	?	?
CC1(C)CC(=O)C2=C(C1)N1C(=C(C#N)C2c2ccc(Cl)cc2)N=C(N)c2ccccc21 (centres undefined)	-11%	?	8.9µM*	-93*	?	?
CCC(COC)NC(=O)c1cnn(-c2ncc3c(n2)-c2ccccc2CCC3)c1C (centres undefined)	nt	-6%	nt	nt	nt	nt
Cc1cc(N2CCOCC2)ccc1/C=C1\NC(=O)N(Cc2ccccc2F)C1=O	-9%	-7%	4µM*	-5	3%	?
COCCCOc1cc(NCc2ccccc2)c2ncn(C(C)C)c2c1	nt	-13%	?	-37	nt	nt
O=C1NC(=O)N(c2ccccc2)C(=O)/C1=C\c1ccc([N+](=O)[O-])s1	?	-25%	-5%	21	-1%[46.1 µM]	2%[46.1 µM]
O=C(NC1CCCc2ccccc21)C1CCN(c2c3c(nc4ncnn24)CCC3)CC1 (centres undefined)	-5%	-28%	-5%	-16	?	-14%
CSc1nsc(N/N=C/c2ccccc2)c1C#N	0%	28%	-24%	-39	-29%[46.1 µM]	-2%
CCOc1ccc(S(=O)(=O)NCC(c2ccco2)S(=O)(=O)c2ccc(F)cc2)cc1 (centres undefined)	nt	16%	nt	-22	nt	-19%[46.1 µM]
COc1cc(C(=O)/C=C/c2cccnc2)ccc1O	nt	?	7%	12	?	?
O=C(CCl)Nc1ccc(S(=O)(=O)NC2=NCCCCC2)cc1	nt	32µM*	?	-37	?	?
COc1ccc(NC(=O)Cn2nnc(C(=O)NCCc3ccccc3)c2N)c(OC)c1	-1%	16%	-21%	?	nt	nt
NC(=S)Nc1ncc(C(F)(F)F)cc1Cl	?	-13%	-14%	-92*	-15%[46.1 µM]	15%
COc1ccc(-c2onc(C)c2-c2ccc(C(=O)OC(C)C)o2)c(O)c1	-11%	-25%	6.3µM*	-8	?	?
CC(C)Cn1cc(C(=O)N2CCN(c3ccccn3)CC2)c2c3ccccc3n(C)c2c1=O	5%	18%	?	10	16µM*	6.5µM*
Cc1nc2c(-c3ccccc3)cnn2c(N)c1-c1ccccc1	5%	?	?	-91*	?	?
O=C(Nc1ccccc1)c1ccc(-c2ccc(Br)cc2)o1	-6%	20%	?	-13	-103%	?
Nc1nc(-c2nn(Cc3ccccc3F)c3ncccc23)ncc1C1CC1	12%	nt	nt	nt	nt	nt
